Screening results: PubChem BioAssay, Broad Institute
The sample as a whole holds a higher share of hits than the screen did.
NOMO-1 viab = STK33 inhibitor candidate reducing NOMO-1 cell viability; NOMO-1 AML viability, CellTiter-Glo luminescence, 72 h; inhibition, % (concentration not given with the values); actives 7.5% (n = 37,000); AID 2330; in the data active = inhibition above about 80%; inconclusive = no clear call, values can overlap the other calls
PD-1 reversal = activators reversing PD-1 mediated T-cell inhibition; 29,000 tested, under 10 active; primary human CD4 T cells, PD-L1 beads, CellTiter-Glo 96 h; activation, % (no concentration beside the values); AID 2316; call rule not given here;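 also: 0% = median vehicle wells and 100% = positive control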
STK33 kin inh = human STK33 kinase inhibition. actives 0.44% (n = 27,000). AID 2322. Q9BYT3. ADP-Glo luminescence, MBP substrate. inhibition, % at 12.5 µM; in the data active = inhibition above about 20%; inconclusive = no clear call, values can overlap the other calls
Target sequence (Q9BYT3 whole entry, looked up): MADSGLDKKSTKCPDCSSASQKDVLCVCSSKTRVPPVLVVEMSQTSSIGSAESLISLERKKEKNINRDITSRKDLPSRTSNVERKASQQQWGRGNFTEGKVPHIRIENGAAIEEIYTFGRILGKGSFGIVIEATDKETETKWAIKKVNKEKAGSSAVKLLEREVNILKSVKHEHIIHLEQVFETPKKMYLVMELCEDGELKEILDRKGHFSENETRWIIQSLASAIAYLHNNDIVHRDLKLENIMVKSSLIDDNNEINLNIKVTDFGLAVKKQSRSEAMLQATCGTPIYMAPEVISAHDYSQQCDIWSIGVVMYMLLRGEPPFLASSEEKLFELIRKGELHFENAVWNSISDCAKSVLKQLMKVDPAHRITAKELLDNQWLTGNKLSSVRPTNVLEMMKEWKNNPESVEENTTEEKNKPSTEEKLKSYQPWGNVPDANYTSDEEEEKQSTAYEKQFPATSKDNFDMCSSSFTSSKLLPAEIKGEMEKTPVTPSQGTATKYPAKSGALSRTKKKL
Active calls of the source: *.

What do the screens show for `C[C@H]1CN([C@@H](C)CO)C(=O)c2cc(NC(=O)Cn3cnnn3)ccc2O[C@H]1CN(C)S(=O)(=O)c1cccs1`?
NOMO-1 viab: -7; PD-1 reversal: 1; STK33 kin inh: 1

How did C[C@@H]1CN([C@@H](C)CO)C(=O)Cc2cc(NC(=O)Cc3cn(C)c4ccccc34)ccc2O[C@@H]1CN(C)C(=O)Nc1ccc(C(F)(F)F)cc1 do in these assays?
NOMO-1 viab: 46; PD-1 reversal: -1; STK33 kin inh: 0

What do the screens show for `C[C@@H]1CCCCO[C@@H](CN(C)Cc2ccc(C(F)(F)F)cc2)[C@@H](C)CN([C@H](C)CO)C(=O)c2cc(NC(=O)CCCCCC(=O)Nc3ccccc3N)ccc2O1`?
NOMO-1 viab: 125*; PD-1 reversal: 1

Results for CC(C)S(=O)(=O)c1csc(NC(=O)Nc2cc(C(F)(F)F)cc(C(F)(F)F)c2)c1Cl ?
NOMO-1 viab: 113*; PD-1 reversal: -17; STK33 kin inh: 0

Results for C[C@@H]1CN([C@@H](C)CO)C(=O)c2cccc(NC(=O)NC3CCCCC3)c2O[C@H]1CN(C)Cc1ccncc1 ?
NOMO-1 viab: 3; PD-1 reversal: -1

What do the screens show for `CCC(CO)NC(=S)Nc1cc(C(F)(F)F)cc(C(F)(F)F)c1` (stereo not given)?
NOMO-1 viab: 45; PD-1 reversal: -2

How did Cc1cc(C(=O)Nc2cccc3c2O[C@H](CN(C)Cc2ccncc2)[C@H](C)CN([C@H](C)CO)C3=O)n(C)n1 do in these assays?
NOMO-1 viab: 3; PD-1 reversal: 1

How did C[C@H](CO)N1C[C@H](C)[C@@H](CN(C)Cc2ccc(Oc3ccccc3)cc2)Oc2ccc(NC(=O)CCC(F)(F)F)cc2C1=O do in these assays?
NOMO-1 viab: 2; PD-1 reversal: 0

Results for C[C@@H]1CN([C@H](C)CO)C(=O)c2cccc(NC(=O)Nc3cccc4ccccc34)c2O[C@H]1CN(C)C(=O)NC1CCCCC1 ?
NOMO-1 viab: inconclusive; PD-1 reversal: -4; STK33 kin inh: 3

Results for C[C@H](CO)N1C[C@H](C)[C@H](CN(C)Cc2ccncc2)Oc2ccc(NC(=O)Cc3cn(C)c4ccccc34)cc2C1=O ?
NOMO-1 viab: 69; PD-1 reversal: -2; STK33 kin inh: 1

Results for Cc1noc(C)c1S(=O)(=O)N(C)C[C@@H]1Oc2c(NC(=O)c3ccc(-c4nccs4)cc3)cccc2C(=O)N([C@@H](C)CO)C[C@@H]1C ?
NOMO-1 viab: 33

How did Oc1ccc(CCCCC(O)CCc2ccc(O)cc2)cc1 (stereo not given) do in these assays?
STK33 kin inh: -5

Results for Cc1ccc(-c2cc(C(F)F)n3ncc(C(=O)NCc4cn(C)nc4C)c3n2)cc1 ?
NOMO-1 viab: 34; PD-1 reversal: -8; STK33 kin inh: 4

What do the screens show for `Cc1cc(C2(c3cc(C)c(N)c(C)c3)CCCCC2)cc(C)c1N`?
NOMO-1 viab: 122*; PD-1 reversal: -1

How did CCC1SC2=NCN(c3ccccc3)CN2C1=O (stereo not given) do in these assays?
NOMO-1 viab: 101*; PD-1 reversal: 1

How did CCOc1ccc2nc(SCC(=O)Nc3ccc([N+](=O)[O-])cc3)[nH]c2c1 do in these assays?
NOMO-1 viab: 1; PD-1 reversal: 4; STK33 kin inh: -1

How did c1ccc2c(Cc3c[nH]c4ccccc34)c[nH]c2c1 do in these assays?
NOMO-1 viab: -10; STK33 kin inh: -3

Results for O=C(COc1ccc(S(=O)(=O)N2CCCCC2)cc1)Nc1ccc2c(c1)OCCO2 ?
NOMO-1 viab: -5; PD-1 reversal: -1; STK33 kin inh: 10

Results for COc1cc(NC(=O)COc2ccc3ccccc3c2Br)c(OC)cc1Cl ?
NOMO-1 viab: 126*; PD-1 reversal: 0; STK33 kin inh: 2

How did CCc1c(C)nc(Nc2nc(C)c3ccc(OC)cc3n2)[nH]c1=O do in these assays?
NOMO-1 viab: 42; STK33 kin inh: 1

How did C[C@H](CO)N1C[C@H](C)[C@H](CN(C)Cc2ccc(C(=O)Nc3ccccc3N)cc2)Oc2ccc(NC(=O)Cc3cn(C)c4ccccc34)cc2C1=O do in these assays?
NOMO-1 viab: 102*; PD-1 reversal: -2

Results for COc1cccc2cc(-c3nnc(SCC(=O)Nc4ccc5ccccc5c4)n3C)oc12 ?
NOMO-1 viab: 17; PD-1 reversal: 1; STK33 kin inh: 2

How did C[C@H](CO)N1C[C@H](C)[C@@H](CN(C)Cc2ccc(Oc3ccccc3)cc2)Oc2ccc(NS(=O)(=O)c3ccc(F)cc3)cc2C1=O do in these assays?
NOMO-1 viab: 58; PD-1 reversal: -4

Results for C[C@@H]1CN([C@@H](C)CO)C(=O)c2cc(NC(=O)Nc3cccc4ccccc34)ccc2O[C@H]1CN(C)CC1CCCCC1 ?
NOMO-1 viab: 56; PD-1 reversal: -1; STK33 kin inh: -1

What do the screens show for `C[C@H]1CN([C@@H](C)CO)C(=O)c2cc(NC(=O)Nc3cccc4ccccc34)ccc2O[C@@H]1CN(C)Cc1ccc(Cl)c(Cl)c1`?
NOMO-1 viab: 109*; PD-1 reversal: -3

What do the screens show for `COc1cccc(-c2cc(NCc3ccc4c(c3)OCO4)nc(N)n2)c1`?
NOMO-1 viab: 95*; PD-1 reversal: -25; STK33 kin inh: 1

How did C[C@H]1CN([C@@H](C)CO)C(=O)Cc2cc(NC(=O)Nc3ccc(C(F)(F)F)cc3)ccc2O[C@@H]1CN(C)Cc1ccc(C(=O)O)cc1 do in these assays?
NOMO-1 viab: 0; STK33 kin inh: -10

How did O=C1c2ccccc2C(=O)N1OS(=O)(=O)c1cccc2cccnc12 do in these assays?
NOMO-1 viab: 127*; PD-1 reversal: -12; STK33 kin inh: 1

How did CCCCCCCCNC(C)C(O)c1ccc(SC(C)C)cc1 (stereo not given) do in these assays?
NOMO-1 viab: 120*; STK33 kin inh: 3

What do the screens show for `O=S(=O)(N[C@@H]1CCCN(Cc2ccc(OCCO)cc2)C1)c1ccc(-c2ccccc2)cc1`?
STK33 kin inh: 2

How did COc1ccc(-c2nnc(SCC(=O)O)n2-c2cccc(C(F)(F)F)c2)cc1OC do in these assays?
NOMO-1 viab: 3; STK33 kin inh: 1

How did C(=NCc1ccco1)c1cn(-c2ccccc2)nc1-c1ccccc1 do in these assays?
NOMO-1 viab: 105*; PD-1 reversal: -5; STK33 kin inh: 0

How did C[C@@H]1CN([C@H](C)CO)C(=O)Cc2cc(NC(=O)Nc3ccc4c(c3)OCO4)ccc2O[C@@H]1CN(C)C(=O)Nc1ccc(C(F)(F)F)cc1 do in these assays?
NOMO-1 viab: 8; PD-1 reversal: 2; STK33 kin inh: -2

How did O=c1c(C=Nc2ccccc2)c(Nc2ccccc2)[nH]n1-c1ccccc1 do in these assays?
NOMO-1 viab: 102*; PD-1 reversal: 4; STK33 kin inh: 1

Results for C[C@H]1CN([C@@H](C)CO)C(=O)Cc2cc(NC(=O)Nc3ccc(C(F)(F)F)cc3)ccc2O[C@H]1CN(C)Cc1ccc(-c2ccccc2)cc1 ?
NOMO-1 viab: 128*; PD-1 reversal: -3; STK33 kin inh: 3

Results for C[C@H](CO)N1C[C@H](C)[C@H](CN(C)Cc2ccc(-c3ccccc3)cc2)Oc2ccc(NS(=O)(=O)c3ccc(F)cc3)cc2C1=O ?
NOMO-1 viab: 41

How did C[C@H](CO)N1C[C@H](C)[C@H](CN(C)Cc2ccccc2)Oc2c(NC(=O)Nc3ccc(F)cc3)cccc2C1=O do in these assays?
NOMO-1 viab: 63; PD-1 reversal: -1
